The source of these data is PMC9911399, “Two distinct binding modes provide the RNA-binding protein RbFox with extraordinary sequence specificity”.

Where a chain is given by its changes, count along the chain named. The full ranking holds about 16,000 sequences; the median of “ka relative to ugcaugu” is about 0.096, and the highest 2% start at about 0.35. This is one part of a sample in which the highest values are shown more often than they occur.

B1: AGUUUUA (DNA:RNA)
RNA: GGGAGACCGGAAUUCAGAUUGUCCAGUUUUAUUAAAUCCCGUCGUAGCCACCA
DNA 1: CAATCTGAATTCCGGTCTCCC
DNA 2: TGGTGGCTACGACGGGATT
B2: UCGAAGU (DNA:RNA)
RNA: GGGAGACCGGAAUUCAGAUUGUCCUCGAAGUUUAAAUCCCGUCGUAGCCACCA
DNA 1: CAATCTGAATTCCGGTCTCCC
DNA 2: TGGTGGCTACGACGGGATT
B3: GUCCUUU (DNA:RNA)
RNA: B1 RNA with A25G, G26U, U27C, U28C, A31U
DNA 1: CAATCTGAATTCCGGTCTCCC
DNA 2: TGGTGGCTACGACGGGATT
B4: CGACCAC (DNA:RNA)
RNA: B1 RNA with A25C, U27A, U28C, U29C, U30A, A31C
DNA 1: CAATCTGAATTCCGGTCTCCC
DNA 2: TGGTGGCTACGACGGGATT
B5: AACACUU (DNA:RNA)
RNA: B1 RNA with G26A, U27C, U28A, U29C, A31U
DNA 1: CAATCTGAATTCCGGTCTCCC
DNA 2: TGGTGGCTACGACGGGATT
B6: ACAACGA (DNA:RNA)
RNA: B2 RNA with U25A, G27A, A29C, U31A
DNA 1: CAATCTGAATTCCGGTCTCCC
DNA 2: TGGTGGCTACGACGGGATT
B7: GGAGGAU (DNA:RNA)
RNA: B1 RNA with A25G, U27A, U28G, U29G, U30A, A31U
DNA 1: CAATCTGAATTCCGGTCTCCC
DNA 2: TGGTGGCTACGACGGGATT
B8: AAUCGAA (DNA:RNA)
RNA: B1 RNA with G26A, U28C, U29G, U30A
DNA 1: CAATCTGAATTCCGGTCTCCC
DNA 2: TGGTGGCTACGACGGGATT
B9: GCCCGCC (DNA:RNA)
RNA: B2 RNA with U25G, G27C, A28C, A29G, G30C, U31C
DNA 1: CAATCTGAATTCCGGTCTCCC
DNA 2: TGGTGGCTACGACGGGATT
B10: CGCCGCC (DNA:RNA)
RNA: B1 RNA with A25C, U27C, U28C, U29G, U30C, A31C
DNA 1: CAATCTGAATTCCGGTCTCCC
DNA 2: TGGTGGCTACGACGGGATT
B11: AGCCUUG (DNA:RNA)
RNA: B1 RNA with U27C, U28C, A31G
DNA 1: CAATCTGAATTCCGGTCTCCC
DNA 2: TGGTGGCTACGACGGGATT
B12: GCCAGCC (DNA:RNA)
RNA: B2 RNA with U25G, G27C, A29G, G30C, U31C
DNA 1: CAATCTGAATTCCGGTCTCCC
DNA 2: TGGTGGCTACGACGGGATT
B13: GCCUUGG (DNA:RNA)
RNA: B1 RNA with A25G, G26C, U27C, U30G, A31G
DNA 1: CAATCTGAATTCCGGTCTCCC
DNA 2: TGGTGGCTACGACGGGATT
B14: ACCAGCC (DNA:RNA)
RNA: B2 RNA with U25A, G27C, A29G, G30C, U31C
DNA 1: CAATCTGAATTCCGGTCTCCC
DNA 2: TGGTGGCTACGACGGGATT
B15: GUCCGCC (DNA:RNA)
RNA: GGGAGACCGGAAUUCAGAUUGUCCGUCCGCCUUAAAUCCCGUCGUAGCCACCA
DNA 1: CAATCTGAATTCCGGTCTCCC
DNA 2: TGGTGGCTACGACGGGATT
B16: CGCCUUG (DNA:RNA)
RNA: B1 RNA with A25C, U27C, U28C, A31G
DNA 1: CAATCTGAATTCCGGTCTCCC
DNA 2: TGGTGGCTACGACGGGATT
B17: AGCAGCC (DNA:RNA)
RNA: B15 RNA with G25A, U26G, C28A
DNA 1: CAATCTGAATTCCGGTCTCCC
DNA 2: TGGTGGCTACGACGGGATT
B18: GCUCUGU (DNA:RNA)
RNA: B2 RNA with U25G, G27U, A28C, A29U
DNA 1: CAATCTGAATTCCGGTCTCCC
DNA 2: TGGTGGCTACGACGGGATT
B19: ACCACUU (DNA:RNA)
RNA: B2 RNA with U25A, G27C, A29C, G30U
DNA 1: CAATCTGAATTCCGGTCTCCC
DNA 2: TGGTGGCTACGACGGGATT
B20: GCUCAUC (DNA:RNA)
RNA: B15 RNA with U26C, C27U, G29A, C30U
DNA 1: CAATCTGAATTCCGGTCTCCC
DNA 2: TGGTGGCTACGACGGGATT
B21: UUAAUGA (DNA:RNA)
RNA: B2 RNA with C26U, G27A, A29U, U31A
DNA 1: CAATCTGAATTCCGGTCTCCC
DNA 2: TGGTGGCTACGACGGGATT
B22: CUGGUAA (DNA:RNA)
RNA: B1 RNA with A25C, G26U, U27G, U28G, U30A
DNA 1: CAATCTGAATTCCGGTCTCCC
DNA 2: TGGTGGCTACGACGGGATT
B23: AAGAUCU (DNA:RNA)
RNA: B2 RNA with U25A, C26A, A29U, G30C
DNA 1: CAATCTGAATTCCGGTCTCCC
DNA 2: TGGTGGCTACGACGGGATT
B24: AAAUCAC (DNA:RNA)
RNA: B1 RNA with G26A, U27A, U29C, U30A, A31C
DNA 1: CAATCTGAATTCCGGTCTCCC
DNA 2: TGGTGGCTACGACGGGATT
B25: UUAUGCG (DNA:RNA)
RNA: B15 RNA with G25U, C27A, C28U, C31G
DNA 1: CAATCTGAATTCCGGTCTCCC
DNA 2: TGGTGGCTACGACGGGATT
B26: GUAUGUC (DNA:RNA)
RNA: B15 RNA with C27A, C28U, C30U
DNA 1: CAATCTGAATTCCGGTCTCCC
DNA 2: TGGTGGCTACGACGGGATT
B27: GCGUAUG (DNA:RNA)
RNA: B2 RNA with U25G, A28U, G30U, U31G
DNA 1: CAATCTGAATTCCGGTCTCCC
DNA 2: TGGTGGCTACGACGGGATT
B28: GCGUCGU (DNA:RNA)
RNA: B2 RNA with U25G, A28U, A29C
DNA 1: CAATCTGAATTCCGGTCTCCC
DNA 2: TGGTGGCTACGACGGGATT
B29: CGCGUCG (DNA:RNA)
RNA: B1 RNA with A25C, U27C, U28G, U30C, A31G
DNA 1: CAATCTGAATTCCGGTCTCCC
DNA 2: TGGTGGCTACGACGGGATT
B30: GUAUGCG (DNA:RNA)
RNA: B15 RNA with C27A, C28U, C31G
DNA 1: CAATCTGAATTCCGGTCTCCC
DNA 2: TGGTGGCTACGACGGGATT
B31: GCGUUUG (DNA:RNA)
RNA: B1 RNA with A25G, G26C, U27G, A31G
DNA 1: CAATCTGAATTCCGGTCTCCC
DNA 2: TGGTGGCTACGACGGGATT
B32: GUAUGCC (DNA:RNA)
RNA: B15 RNA with C27A, C28U
DNA 1: CAATCTGAATTCCGGTCTCCC
DNA 2: TGGTGGCTACGACGGGATT
B33: GCGUCCG (DNA:RNA)
RNA: B15 RNA with U26C, C27G, C28U, G29C, C31G
DNA 1: CAATCTGAATTCCGGTCTCCC
DNA 2: TGGTGGCTACGACGGGATT

This test concerns the target T1, RBFOX1 RRM RbFoxmut (Fox-RRM*) (Homo sapiens, UniProt Q9NWB1 109-208, R118D;E147R;N151S;E152T).
T1 sequence: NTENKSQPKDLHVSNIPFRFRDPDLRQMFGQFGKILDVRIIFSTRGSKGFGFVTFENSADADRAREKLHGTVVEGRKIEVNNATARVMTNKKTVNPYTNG
Kind of test: EMSA; HiTS-Eq, 1 nM pool, 10 min; buffer printed only for the single-RNA assays: 10 mM Tris pH 7.5, 150 mM NaCl, 3.4 mM EDTA, 0.001% NP-40, 30 C. To be noted: tags: His6 N-terminal (pET28a); label: 5' 32P. The gist of the method: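 These values rest on relative association constants, computed from read-count changes of each RNA species versus the control reaction and normalised to the cognate motif. Reads came from free RNA recovered by 8% native PAGE after purified RbFox RRM (wild type or mutant) at increasing concentrations was equilibrated for 10 min in 50 µL with 1 nM of a 5′-radiolabelled pool with 7 randomized nucleotides and DNA-annealed flanks.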
Background: Mobility shift assays separate free from complexed probe on a gel.
Take B1: the binding signal is 0.101 KA relative to UGCAUGU.
With B2, the binding signal is 0.107 KA relative to UGCAUGU.
Next, B3: 0.081 KA relative to UGCAUGU.
In the case of B4, the binding signal was 0.0643 KA relative to UGCAUGU.
Take B5: the binding signal is 0.0596 KA relative to UGCAUGU.
Next, B6: 0.0863 KA relative to UGCAUGU.
Consider B7, for which the binding signal is 0.0724 KA relative to UGCAUGU.
As for B8, the binding signal was 0.081 KA relative to UGCAUGU.
For the molecule B9, the binding signal is 0.0938 KA relative to UGCAUGU.
With B10, the binding signal is 0.13 KA relative to UGCAUGU.
In the case of B11, the binding signal was 0.576 KA relative to UGCAUGU.
With B12, the binding signal was 0.075 KA relative to UGCAUGU.
In the case of B13, the binding signal is 0.501 KA relative to UGCAUGU.
Next, B14: 0.0795 KA relative to UGCAUGU; B15: 0.105 KA relative to UGCAUGU.
Take B16: the binding signal is 0.978 KA relative to UGCAUGU.
With B17, the binding signal is 0.0801 KA relative to UGCAUGU.
Next, B18: 0.102 KA relative to UGCAUGU; B19: 0.0717 KA relative to UGCAUGU; B20: 0.06 KA relative to UGCAUGU.
Next, B21: 0.0717 KA relative to UGCAUGU; B22: 0.121 KA relative to UGCAUGU; B23: 0.0643 KA relative to UGCAUGU.
Next, B24: 0.0617 KA relative to UGCAUGU.
As for B25, the binding signal is 0.13 KA relative to UGCAUGU.
Turning to B26, the binding signal is 0.334 KA relative to UGCAUGU.
Next, B27: 0.876 KA relative to UGCAUGU.
Next, B28: 0.129 KA relative to UGCAUGU; B29: 0.101 KA relative to UGCAUGU.
Next, B30: 0.468 KA relative to UGCAUGU; B31: 0.403 KA relative to UGCAUGU.
For the molecule B32, the binding signal is 0.278 KA relative to UGCAUGU.
Next, B33: 0.135 KA relative to UGCAUGU.
